In all, about 33,000 sequences were measured (“normalized occupancy”: median about 0.075, highest 2% from about 0.095 on). This is one part of a sample in which the highest values are shown more often than they occur.
Target: MaxL homodimer (Homo sapiens, UniProt P61244 1-160)
Assay: universal protein-binding microarray (PBM); PBS-based mixture, 10 nM His-tagged protein dimer, 2% milk, 200 ng/uL BSA, 50 ng/uL salmon testes DNA, 0.02% TX-100; detection with Alexa 488 anti-His antibody;; high values mean tight binding
Conditions: protein: recombinant; tags: C-terminal His-tag (pET21a); chain copies: 2; dsDNA, one strand shown
In short: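 Binding occupancy is a fluorescence intensity normalised to the intensity of the highest-ranked sequence word. Those intensities came from 8-mers on Agilent 4 x 44 K 'all 10-mer' universal arrays incubated with 10 nM His-tagged protein dimer. Bound protein was detected with 10 ng/μL fluorophore-conjugated anti-His antibody before scanning on a GenePix 4400A.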

Chain of MaxL homodimer (P61244 whole entry): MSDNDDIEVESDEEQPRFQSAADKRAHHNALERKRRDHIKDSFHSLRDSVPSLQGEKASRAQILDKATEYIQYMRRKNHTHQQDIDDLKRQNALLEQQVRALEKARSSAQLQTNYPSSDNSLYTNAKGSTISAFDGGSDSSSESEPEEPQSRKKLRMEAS

Sequence	binding signal [normalized occupancy]
CGTAACGC	0.0778
AAACTCAT	0.0797
AAATGTAG	0.0793
AAATAGTT	0.0744
CACGTGCG	0.641
CGTGCGCA	0.0967
CCGCACGC	0.0999
GATGCTGA	0.0746
GGCATGTA	0.0812
CAGGTGTC	0.0839
ATGCGAGG	0.0841
AAACCACA	0.0814
ACGGCACC	0.0742
ACCACGGC	0.0743
AGCGCCTA	0.0724
GATCATGC	0.101
CTCATGGA	0.0927
ACTAAGAC	0.0733
CTCGTGTC	0.0959
CACATGCA	0.138
ACAACGGG	0.0774
AACACGTC	0.0786
CTATGGGA	0.0764
GCACATAC	0.0803
AGCATATC	0.0822

Sequence	binding signal [normalized occupancy]
CCGATGAC	0.0747
ACGCACTA	0.0766
CACGCTGG	0.113
AATTAATC	0.0741
ATGGCATG	0.0968
CATCACCC	0.0788
ATACCACG	0.0991
CCCATACC	0.0872
AACGTGAG	0.0854
CTTTCTGC	0.0723
ATACGCGC	0.0771
GAGATGCC	0.0786
ACGCGCTG	0.077
CAATGCGC	0.0788
TCATGGCA	0.0816
CCTTAACC	0.0754
TACGTGCA	0.0875
AAACGTGG	0.123
CAAGTGGG	0.0807
CCATGAGA	0.0896
AAGGGGAC	0.0746
ACACATTC	0.0866
CCATGTGA	0.154
AATGCATA	0.0839
AGCACGCT	0.104

Sequence	binding signal [normalized occupancy]
CACGCGGG	0.145
ATGCATCC	0.0863
CATGGGGG	0.0995
ACAGGTTG	0.0821
ACATTTGA	0.0788
AATGCATG	0.1
CGCATGCA	0.122
GAGCATGC	0.113
AAGACAGG	0.0727
GATGCGGC	0.0788
ACGTGAGT	0.0893
GTTTACCA	0.0757
TACGCGGA	0.0723
AGTAGTGG	0.0787
CACGTGGG	0.707
AGCATGAC	0.0962
AAATACAA	0.076
TCACTGCA	0.075
GGCGTCGA	0.0725
GAGCATAA	0.0797
AAAAATGG	0.078
CCGTGCAG	0.0778
CATGAGAG	0.0941
AATGCTTA	0.0806
CCATGATC	0.0848

Sequence	binding signal [normalized occupancy]
CTGTAATA	0.0777
ATTCATGC	0.0905
ATGTGGAG	0.0861
ACACGTTC	0.102
GCCCACCC	0.087
CTGAATCC	0.0737
ATTGAAAT	0.0772
TAATGCTA	0.0758
AATGCGAG	0.0746
CGTTATGA	0.0829
AGAGCATG	0.0989
AACGTGAC	0.109
AATGAGGA	0.0838
ACTGTAAT	0.0778
ACCGCATA	0.0828
ACGTGGCC	0.094
AACAAGCC	0.0718
GAACTAAC	0.0734
CGTGCTAA	0.0881
AGCATATG	0.103
AACTGTAC	0.0732
CATTATTA	0.0832
ACGTGGGG	0.0991
CCATGCTC	0.0989
GATATGGC	0.0846

Sequence	binding signal [normalized occupancy]
AACGTTTA	0.0757
AGCGTGCG	0.109
CATAAATC	0.0857
AGTGCATG	0.0988
CCACATTA	0.093
AAATGCAG	0.0778
ATCCCCCC	0.0808
CATGCACG	0.101
ATGATGGC	0.0855
CCACGTCG	0.086
ACTTACAA	0.0743
ATCTAGTG	0.078
ACGGCATG	0.103
CACGTAGG	0.0797
CCACATAG	0.0803
TCACATGA	0.109
CATTGGCG	0.0762
CGCATGAG	0.0969
AGTAAAAA	0.0773
ACGGGGAC	0.0795
CGAATAGA	0.0736
TACATACA	0.092
ATATGCAC	0.092
CGTGGTTC	0.0858
TACTTCTA	0.0754

Sequence	binding signal [normalized occupancy]
ATGTGTGA	0.102
GACCACGC	0.129
GTTGAGAA	0.076
ACTTTGAA	0.0759
CTGTGCAA	0.0754
CAACCGTA	0.0753
AGGGTGGA	0.074
GATGACAA	0.0764
AGGTGGAC	0.0775
AAACGTAG	0.0771
CATACATA	0.0846
ACGTATTA	0.0818
ATGATTTA	0.079
TGCATACA	0.085
ATCGTGTG	0.0889
AGACGACA	0.0751
ATAATGAC	0.0804
CACGTTAG	0.105
CGAGATGC	0.078
GATGTGAC	0.0817
AAACGCGA	0.0771
CTATGCTA	0.0768
AAGCGCGG	0.0752
AATAACAA	0.0746
AATGCGCA	0.0804

Sequence	binding signal [normalized occupancy]
TATGCGGA	0.0786
TACACGTA	0.083
ATGCTCCA	0.0829
AGTGTATC	0.0882
AGGCGTGA	0.0829
ATCACGCG	0.132
CAACGCTC	0.0772
CGGGTGGC	0.0775
GTATGCGA	0.0727
ACGTGGAG	0.0976
ACGTCTTG	0.0724
AGATGCGC	0.077
CCCATGGA	0.0846
ACGGTAGA	0.0739
CAGCGTGG	0.129
CGCAGTAC	0.0724
AGATGCCG	0.0739
GACGTGAC	0.0813
AAACATGG	0.0874
CCACGAGA	0.1
GATTGGGA	0.076
ACACCTGG	0.0881
TAGCGTGA	0.0905
GTTCCCTA	0.0721
AGGATGTG	0.0831

Sequence	binding signal [normalized occupancy]
CCGTGGCG	0.0765
GAGCATCA	0.0734
CAATTTGG	0.0724
GTGTGTTA	0.0835
CGATGCCC	0.0786
AAGTGTAT	0.0806
GGAATCCC	0.0772
AGGTGGAA	0.0722
TATAAGAA	0.0821
AGCGTGTA	0.0952
CGTCACTC	0.074
TATGAATA	0.0823
GCGAACTA	0.0739
AGCTCCAT	0.0804
GAGAAGGA	0.0733
ACAACATC	0.0778
CCGCATGC	0.128
ATACGTTC	0.0794
CGACGCGA	0.0735
ACCACATC	0.0807
AATCACGG	0.0727
AACACGCC	0.0909
GACATGAA	0.0775
CAGGCACC	0.0774
ACCGGTTA	0.0751

Sequence	binding signal [normalized occupancy]
GTTACTTA	0.0751
ACATGGGA	0.0901
CAGAGACC	0.0727
ACATGTAT	0.102
AAAACGTT	0.0743
GCACGCGA	0.109
ACTGCATG	0.0859
ACGTGTGG	0.104
ACATGAGC	0.0906
GTACTACA	0.0864
CCACCATC	0.0768
AGGCGTTC	0.0755
ATGCCCGG	0.0744
AACCCGAG	0.0727
CATGTGAC	0.168
GCATGCCC	0.105
GACATGGA	0.0844
ATAACGTC	0.0773
GATCCGCA	0.0769
AGCGCGTG	0.117
